# Screening data: PubChem, National Center for Advancing Translational Sciences (NCATS)
# An excerpt weighted towards active compounds, which were near 11% of everything screened.
# PNC inhibitor: perinucleolar compartment assembly inhibition; PC3M PTB-GFP, PNC prevalence imaging, 16 h; hits give low values; activity change (PNC), negative = inhibition, % at 10 µM; hit rate 3.1% among 140,000;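 active = readout at or below -70, meaning at least 70% loss of cells showing the perinucleolar compartment, a nuclear body marking cancer cells; inconclusive = readout between -30 and a set limit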;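 note: plate controls were DMSO wells for no effect and camptothecin positive control wells for full effect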
#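 Read-out is percentage of cells bearing a perinucleolar compartment, from automated 20x imaging of fixed, Hoechst-stained PC3M PTB-GFP cells. Cells were seeded 4 h, then exposed 16 h to compound (23 nl of library stock) in duplicate plates.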
# 12-hLO inh: 12-hLO (ALOX12) enzyme inhibition; P18054; purified 12-hLO, xylenol orange hydroperoxide absorbance; Potency, µM (series often up to 57.1 µM), for inactives: at the top dose activity change, negative = inhibition, actives largely listed as inhibitors; hit rate 0.12% among 150,000; AID 1452; note: potency is the fitted concentration of half-maximal effect; nearly all actives have a fitted effect of over 55% in size
#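 Xylenol orange chromogenic assay: hydroperoxide from 12hLO oxidises Fe(II), giving red-shifted Fe(III)-XO absorbance. Conditions: 150 nM enzyme, 40 uM arachidonic acid, 25 mM Hepes pH 7.0, 0.01% Triton X-100, 30 min, room temperature.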
# IMPase Li inh: cell-permeable IMPase inhibitors with lithium potentiation; CHO-M1 cells, IP1 TR-FRET (IP-One), carbachol + lithium; Potency, µM (series often up to 59.4 µM), inactives show at the top dose activity, negative = IMPase inhibition, hits mostly inhibitors; hit rate 0.35% among 210,000;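 note: IP1 builds up when IMPase is blocked and the TR-FRET signal falls; potency is the fitted concentration of half-maximal effect; plate controls were basal vehicle for no effect and high inhibitor control for full effect; nearly all actives have a fitted effect of over 50% in size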
#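 CHO-M1, 2000 cells/well, 16–30 h culture; cpd + low Li+, 30 min 37C; lysis with d2-IP1/Eu-anti-IP1 Ab, 10 min RT; TR-FRET 665/620 ratio and 620 channel; AC50 via Hill.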
# HPGD inh: HPGD (human) dehydrogenase inhibition | purified HPGD, NADH fluorescence kinetic, PGE2 substrate | hit rate 4.3% among 150,000 | Potency, µM, for inactives: at the top dose activity change, negative = inhibition, usual class: inhibitors | AID 894 | P15428; active = well fitted inhibition curve with a large enough effect, not every such curve was filed as active; inconclusive = small, poorly fitted or top-dose-only effect, or another doubt; inactive = no such curve, though single readings can be large or run the other way; note: potency is the fitted concentration of half-maximal effect
# Target sequence (P15428 whole entry, looked up): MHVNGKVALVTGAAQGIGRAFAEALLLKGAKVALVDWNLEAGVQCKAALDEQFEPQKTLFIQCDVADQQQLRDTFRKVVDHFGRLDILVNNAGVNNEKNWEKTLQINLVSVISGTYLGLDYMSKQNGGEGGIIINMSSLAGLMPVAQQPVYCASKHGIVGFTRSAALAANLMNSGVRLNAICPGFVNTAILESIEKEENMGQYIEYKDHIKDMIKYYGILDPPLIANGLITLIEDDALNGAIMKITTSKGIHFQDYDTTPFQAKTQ
#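 20 nM HPGD preincubated 15 min at room temperature with compound in 50 mM Tris-HCl pH 8, 0.01% Tween 20. Started with 1 mM NAD+ and 30 uM prostaglandin E2; NADH fluorescence (360/450 nm) read 5 times over 30-s intervals, last minus first.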
# ALDH1A1 inh: blocks purified human ALDH1A1 activity. Potency, µM (highest dose often 75.3 µM), for inactives: at the top dose activity, negative = inhibition, usual class: inhibitors. P00352. AID 1030. Purified ALDH1A1, NADH fluorescence, propionaldehyde substrate. hit rate 7.3% among 220,000; active = well fitted inhibition curve with a large enough effect, not every such curve was filed as active; inconclusive = small, poorly fitted or top-dose-only effect, or another doubt; inactive = no such curve, though single readings can be large or run the other way;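 note: potency is the fitted concentration of half-maximal effect; plate controls were no enzyme wells and a reference inhibitor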
# Target sequence (P00352 whole entry, looked up): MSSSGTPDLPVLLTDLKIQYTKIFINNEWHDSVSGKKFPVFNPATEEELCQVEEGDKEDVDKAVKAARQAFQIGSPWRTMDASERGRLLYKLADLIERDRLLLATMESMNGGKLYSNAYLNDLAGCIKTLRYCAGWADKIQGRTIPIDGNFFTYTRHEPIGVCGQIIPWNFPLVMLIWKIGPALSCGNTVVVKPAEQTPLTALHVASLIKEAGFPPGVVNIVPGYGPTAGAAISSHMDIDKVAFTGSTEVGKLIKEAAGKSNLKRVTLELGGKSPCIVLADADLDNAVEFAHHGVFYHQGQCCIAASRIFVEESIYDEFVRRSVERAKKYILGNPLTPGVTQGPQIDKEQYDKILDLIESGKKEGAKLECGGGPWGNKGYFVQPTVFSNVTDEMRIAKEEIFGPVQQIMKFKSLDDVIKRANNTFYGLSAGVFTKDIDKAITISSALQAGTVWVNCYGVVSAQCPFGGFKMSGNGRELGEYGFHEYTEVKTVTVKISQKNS
# IMPase cell inh: cell-permeable inhibitors of inositol monophosphatase (IMPase) | inhibition (IP1 accumulation), % at 46.1 µM | 120,000 tested, under 10 active | CHO-M1 cells, IP1 accumulation, HTRF TR-FRET ratio | P97697; active = well fitted curve in the direction sought with a large enough effect in the signal ratio, not every such curve was filed as active; inconclusive = small, poorly fitted or top-dose-only effect, or a change in a side signal; inactive = no such curve, though single readings can be large or run the other way; the % refers to the signal ratio;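 note: cells stimulated with carbachol in lithium chloride buffer; plate controls were DMSO basal wells for no effect and reference inhibitor wells for full effect; higher means more IMPase inhibition seen as more IP1 and lower FRET ratio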
#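 Cellular IMPase inhibition is scored as a rise in cytosolic IP1, detected by competitive TR-FRET between d2-labelled IP1 and a europium anti-IP1 antibody. M1-expressing CHO cells were stimulated with carbachol for 30 min at 37C, with lithium (50 mM LiCl) present in the buffer.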
# * hit, by the source's call; ? = inconclusive; · = no result shown; ! = not confirmed by another sample; [ ] = another dose, or the depositor's remark. Unless noted, calls come from the whole dose curve; as a rule, active = well fitted curve in the direction sought with a large enough effect; inconclusive = small, poorly fitted or top-dose-only effect, or another doubt; inactive = no such curve, though single readings can be large; an effect the other way counts as inactive or inconclusive. Unless noted, % is set by controls: 0 for no effect and ±100 for the full control effect.
SMILES,PNC inhibitor,12-hLO inh,IMPase Li inh,HPGD inh,ALDH1A1 inh,IMPase cell inh
O=[N+]([O-])c1ccc(CSc2ncnc3c2ncn3[C@@H]2O[C@H](CO)[C@H](O)[C@H]2O)cc1,·,·,7%,-6%,-5%,·
COc1ccccc1CCNC(=O)c1ccc(C)o1,30,-1%,-4%[38.3 µM],8.9µM*,-2%,0
O=C(NNc1ccc([N+](=O)[O-])cc1)C1CC2CCCC(C1)C2=O (centres undefined),-109*,-6%,-5%[38.3 µM],-17%,-8%,2
CCn1c2ccc(C)cc2c2nc3cc(C(=O)O)ccc3nc21,3,-5%,-4%,?,-10%,-5
CC(C)n1c2ccccc2c2nnc(SCC(=O)Nc3ccccc3C(=O)O)nc21,·,·,7.9µM*,·,?,·
CCn1c(=N)c(C(=O)NC2CCCC2)cc2c(=O)n3cc(C)ccc3nc21,·,·,·,·,·,-3
N#Cc1ccccc1-c1ccc2ncnc(NCCN3CCOCC3)c2c1,·,·,-2%,·,?,·
NC(=S)c1cc2ccc(O)cc2oc1=O,9,-12%,3.2µM*,?,?,?
O=C(Nc1nncs1)c1ccc(S(=O)(=O)c2ccccc2)cc1,-117*,2%,19%[38.3 µM],-12%,2%,-1
CCC(C)c1ccccc1OCC(=O)Nc1ccc(S(=O)(=O)Nc2cc(C)on2)cc1 (centres undefined),·,·,·,·,·,4
Cc1cccc(CNc2ncncc2-c2ccccc2C(F)(F)F)c1,·,-6%,16%,-8%,?,·
Oc1ccc(-c2nc3cnccn3c2Nc2ccc3c(c2)OCCO3)cc1,-19,?,9%[38.3 µM],11µM*,40µM*,8
Cc1ccc(O)c(C(=O)c2cc(C#N)c(=O)n(CC3CCCO3)c2)c1 (centres undefined),-9,-6%,5%[38.3 µM],-22%,?,8
CC(=O)c1c(C)[nH]c(C(=O)N2CCCCCC2)c1C,-13,7%,-31%[38.3 µM],13µM*,-6%,10
CC[C@]12CCCN3CCc4c(n(c5ccccc45)C(=O)C1)[C@H]32,·,-1%,13%,4%,7%,0
COc1cc2ccc(=O)oc2cc1O,·,-4%,10µM*!,?,?,-26
CS(=O)(=O)Nc1cccc(-c2nccc(NCc3ccccc3)n2)c1,·,-4%,10%,-8%,6%,·
CC(C)C(=O)NC(=O)C1CCCN1C(=O)/C=C/c1ccccc1 (centres undefined),·,·,·,·,-1%[13.5 µM],·
COc1ccc2cc(CN(Cc3cccs3)Cc3nnnn3Cc3ccccc3)c(=O)[nH]c2c1,25,-19%,7%,-27%,2µM*,-12
COc1cc([N+](=O)[O-])cc2sc(NC(=O)c3c(F)cccc3F)nc12,·,·,7%,·,7.9µM*,·
O=C(Nc1nnc(-c2ccco2)s1)c1ccccc1,34,-1%,-18%[38.3 µM],-25%,25µM*,2
CCOC(=O)c1cnc(SC)nc1Sc1cc(Cl)ccc1Cl,27,-4%,15%[38.3 µM],7.1µM*,?,-2
Cn1c(SCC(=O)c2ccc3c(c2)OCCO3)nnc1C1CC1,?,0%,10%,-8%,20µM*,15
Cc1noc(C)c1C(=O)N1CCC2(CCN(Cc3ccccc3)CC2)CC1,·,0%,26%,-6%,6%,·
Cc1ccc(S(=O)(=O)NCCCCCC(=O)Nc2c(C)n(C)n(-c3ccccc3)c2=O)cc1,·,·,-1%,·,13µM*,·
SMILES,PNC inhibitor,12-hLO inh,IMPase Li inh,HPGD inh,ALDH1A1 inh,IMPase cell inh
O/N=C(/Cc1ccccn1)c1ccccc1,?,-4%,-14%[38.3 µM],-9%,4%,7
O=C(O)c1ccc(NC(=S)NC(NC(=O)c2ccco2)C(Cl)(Cl)Cl)cc1 (centres undefined),?,-12%,15%[38.3 µM],-14%,40µM*,-7
CC(=O)NCCc1c(Cc2ccccc2)[nH]c2ccccc12,·,-7%,1%,14µM*,2%,0
COc1ccc(-c2noc(CCC(=O)NCCN(C)Cc3ccccc3)n2)cc1,34,-3%,-2%[38.3 µM],16µM*,7%,11
COc1ccccc1N(CC(=O)Nc1ccc2c(c1)OCO2)S(=O)(=O)c1ccc(C)cc1,·,·,·,·,·,17
CC(C)(C)c1ccc(OCC(=O)N/N=C/c2ccsc2)cc1,?,1%,·,·,7%,-15
COc1ccc2nc(C)cc(SCC(=O)N/N=C/c3ccc(O)c(O)c3)c2c1,·,·,14%,·,28µM*,·
CCn1c2ccccc2c2nc3cc(S(=O)(=O)N4CCOCC4)ccc3nc21,?,-18%,-1%[38.3 µM],2µM*,1µM*,13
COc1cc(/C=C(\C#N)c2nc3ccccc3[nH]2)c([N+](=O)[O-])cc1OCc1ccccc1,-8,-7%,6%[38.3 µM],?,0.56µM*,5
N/C(=N\OC(=O)c1ccc(Cl)cc1Cl)c1cccnc1,·,·,2%,·,?,·
COC(=O)CCCC(=O)Nc1ccc(Cl)c(Cl)c1,-100*,4%,7%,-13%,1%,-5
O=C(C1=C[C@@H](c2ccc(Br)cc2)C[C@@H](OCCCCO)O1)N1CCN(Cc2ccccc2)CC1,·,·,-6%,·,?,·
O=c1c(C(c2ccc(O)cc2)c2c(O)nc3n(c2=O)CCS3)c(O)nc2n1CCS2,14,-16%,-11%[38.3 µM],13µM*,13µM*,-4
Cl/C(=C\n1cncn1)c1ccc(Cl)cc1Cl,·,-14%,14%,14µM*,?,-2
N#Cc1c(NC(=S)NC(=O)c2ccccc2)sc2c1CCN(CCc1ccccc1)C2,?,2%,3%,-18%,18µM*,·
O=C(c1cccc(F)c1)N1CCC2(CCCN(c3ccccc3)C2)CC1,·,-10%,11%,-11%,-10%,·
O=C(NC(NC(=S)Nc1ccccc1)C(Cl)(Cl)Cl)c1cccc(Cl)c1 (centres undefined),8,?,9%[38.3 µM],-8%,?,7
Cc1nnc(SCc2cc(=O)[nH]c(=S)[nH]2)s1,·,·,-3%,·,13µM*,·
COc1ccc(OCCSc2nc3nc(C)cc(C)n3n2)cc1,·,·,3%,·,11%,·
CCC(=O)Nc1ccc(-c2csc(C)n2)cc1,-30,-1%,4%,-19%,6%,·
CCCCNC(=O)CNC(=S)N(Cc1cc(OC)c(OC)c(OC)c1)C1CCCC1,3,0%,3%,-3%,-1%,10
S=C(NCc1ccco1)Nc1ccccc1,·,·,5%,·,29%,·
c1cc2c(cc1C1CCCCC1)c1c3n2CCN[C@H]3CCC1,·,-3%,15%,-6%,?,-9
CN1Cc2c(N)cccc2[C@H](c2ccccc2)C1,·,?,-10%,-13%,8%[20.9 µM],-4[20.6 µM]
CN(C)c1ncc2nc(CCc3ccccc3)c(=O)n(CCC#N)c2n1,·,·,14%,·,?,·
CC1CCN(C(=O)Cn2cc(C(=O)C3CC3)c3ccccc32)CC1,-103*,2%,10%,-2%,-5%,-3
Cc1ccc(S(=O)(=O)/C(C#N)=C/c2c(N3CC(C)OC(C)C3)nc3ccccn3c2=O)cc1 (centres undefined),29,-11%,-2%[38.3 µM],14µM*,-13%,2
